Source: PMC5540273 (PLoS ONE, 2017)

How the values were obtained:
Settings in all cases: concentration: 1 μM, replicates: in singlicate; n = 1
EPHB3 = test system: EPHB3
EPHB4 = test system: EPHB4
EPHB6 = test system: EPHB6
ERBB2 = test system: ERBB2
ERBB3 = test system: ERBB3
ERBB4 = test system: ERBB4
ERK1 = test system: T1, ERK1
T1 construct: gene MAPK3

ERK2 = test system: T2, ERK2
T2 construct: gene MAPK1

ERK3 = test system: T3, ERK3
T3 construct: gene MAPK6

ERK4 = test system: T4, ERK4
T4 construct: gene MAPK4

ERK5 = test system: T5, ERK5
T5 construct: gene MAPK7

ERK8 = test system: T6, ERK8
T6 construct: gene MAPK15

ERN1 = test system: ERN1
FAK = test system: T7, FAK
T7 construct: gene PTK2

FER = test system: FER
FES = test system: FES
FGFR1 = test system: FGFR1
FGFR2 = test system: FGFR2
FGFR3 = test system: FGFR3
FGFR4 = test system: FGFR4
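Note: KINOMEscan kinase panel screen.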

Structure (SMILES)	%Inh (EPHB3)	%Inh (EPHB4)	%Inh (EPHB6)	%Inh (ERBB2)	%Inh (ERBB3)	%Inh (ERBB4)	%Inh (ERK1)	%Inh (ERK2)	%Inh (ERK3)	%Inh (ERK4)	%Inh (ERK5)	%Inh (ERK8)	%Inh (ERN1)	%Inh (FAK)	%Inh (FER)	%Inh (FES)	%Inh (FGFR1)	%Inh (FGFR2)	%Inh (FGFR3)	%Inh (FGFR4)
Cn1c(=O)c(F)c(Nc2ccc(I)cc2F)c2c(=O)n(OC[C@H](O)CO)cnc21	17%	32%	0%	0%	41%	3%	0%	8%	9%	7%	24%	16%	0%	30%	10%	9%	23%	4%	0%	12%
CC(C)(C)c1ccc(C(=O)Nc2cn3cc(-c4ccccc4)ccc3n2)cc1	3%	0%	0%	50%	0%	4%	0%	0%	0%	6%	0%	20%	26%	0%	0%	0%	0%	1%	7%	0%
COc1cc2ncn(-c3cc(OCc4ccncc4Br)c(C(N)=O)s3)c2cc1OC [GW854278]	0%	18%	3%	11%	37%	0%	0%	0%	0%	4%	0%	0%	24%	0%	2%	0%	43%	16%	29%	7%
COc1ccc(CNC(=O)NC2CCN(c3ccnc(Nc4ccc(F)cc4)n3)C2)cc1 (stereo not drawn) [GSK1379706]	6%	16%	30%	41%	47%	2%	6%	14%	14%	0%	0%	0%	0%	4%	25%	0%	0%	15%	22%	15%
CCn1c(-c2nonc2N)nc2ccccc21 [SB-693162/GW549034]	0%	0%	45%	0%	4%	0%	0%	10%	0%	0%	0%	1%	26%	8%	0%	0%	0%	7%	14%	0%
COc1cc2ncn(-c3cc(OCCCc4ccccc4)c(C(N)=O)s3)c2cc1OC [GSK205189]	0%	6%	39%	12%	0%	0%	5%	3%	0%	0%	0%	3%	0%	0%	10%	0%	0%	9%	16%	0%
O=C(NCCNc1ccnc(Nc2ccc(F)cc2)n1)Nc1ccc2c(c1)OCO2 [GSK1379882]	0%	0%	38%	9%	10%	7%	0%	0%	9%	22%	2%	0%	30%	0%	0%	0%	0%	0%	2%	0%
Cc1c(Cn2c(C)nn3c(=O)cc(N4CCO[C@H](C)C4)nc23)cccc1C(F)(F)F [GSK2373690]	10%	0%	0%	7%	0%	32%	17%	14%	10%	2%	0%	0%	10%	0%	20%	0%	5%	1%	18%	3%
OCCCNc1nccc(-c2c(-c3cccc(C(F)(F)F)c3)nn3cc(C(F)(F)F)ccc23)n1 [GW630813]	0%	10%	0%	19%	12%	40%	0%	0%	0%	0%	0%	0%	0%	0%	8%	0%	0%	0%	0%	0%
COC(=O)c1c(-c2ccccc2)c2cc(Br)ccc2c(=O)n1Cc1ccc(NC(=O)CCC(=O)O)cc1	19%	13%	14%	57%	0%	0%	0%	29%	3%	3%	13%	0%	20%	0%	0%	9%	0%	0%	0%	0%
Nc1ncnc2c1ncn2-c1ccc(Cl)cc1 [AH2635]	3%	7%	10%	53%	1%	50%	0%	0%	18%	0%	0%	0%	0%	0%	26%	0%	0%	0%	8%	0%
Nc1n[nH]c2ncc(-c3ccccc3)cc12 [SB-517081]	9%	9%	39%	24%	0%	0%	3%	0%	0%	23%	0%	0%	9%	0%	0%	0%	0%	0%	2%	18%
Cc1ccc(-c2ccc3c(ccc4sc5c(c43)NC[C@@H](C)N=C5N(C)C)n2)cn1	0%	0%	15%	8%	0%	3%	0%	0%	1%	14%	2%	8%	0%	0%	1%	0%	0%	0%	0%	0%
CN1C(=O)C(Nc2cc(Cl)c(O)c(Cl)c2)=C(c2ccc(Cl)cc2)C1=O [SB-404321]	0%	0%	0%	24%	0%	0%	0%	9%	0%	0%	0%	0%	0%	0%	0%	0%	0%	0%	9%	0%
O=C(NCc1cccs1)c1cc(C(=O)c2c(Cl)cccc2Cl)c[nH]1 [GW823670]	0%	0%	0%	0%	0%	20%	0%	5%	0%	0%	0%	0%	0%	91.3%	1%	0%	0%	0%	0%	0%
Fc1cccc(CSc2nnc(-c3ccc4c(c3)CCO4)o2)c1	0%	0%	14%	59%	8%	0%	5%	30%	21%	0%	0%	3%	14%	0%	0%	0%	0%	0%	0%	6%
CCCNC(=O)Nc1ccc(Oc2ncnc3ccn(C)c23)cc1	0%	0%	5%	33%	1%	4%	0%	0%	2%	0%	3%	0%	35%	3%	0%	0%	8%	0%	0%	0%
CCC(=O)c1c(-c2ccccc2)c2cc(Cl)ccc2c(=O)n1Cc1cc(C(=O)NC2CC2)n(C)n1	20%	23%	25%	9%	4%	0%	0%	10%	0%	5%	4%	0%	12%	0%	0%	22%	4%	2%	0%	0%
COC(=O)c1c(-c2ccccc2)c2cc(Br)ccc2c(=O)n1Cc1ccc(S(C)(=O)=O)cc1	30%	18%	34%	55%	6%	13%	1%	38%	4%	3%	8%	0%	23%	6%	0%	20%	0%	10%	2%	0%
O=C(Nc1n[nH]c2nc(-c3ccccc3)c(Br)cc12)C1CC1 [SB-708998]	5%	13%	23%	11%	3%	0%	5%	0%	2%	0%	100%	15%	0%	0%	7%	0%	14%	0%	13%	5%
O=C(Nc1n[nH]c2nc(-c3ccccc3)c(Cl)cc12)C1CC1 [SB-734909]	7%	15%	48%	6%	32%	0%	0%	0%	0%	0%	0%	0%	24%	0%	0%	0%	0%	4%	5%	0%

Structure (SMILES)	%Inh (EPHB3)	%Inh (EPHB4)	%Inh (EPHB6)	%Inh (ERBB2)	%Inh (ERBB3)	%Inh (ERBB4)	%Inh (ERK1)	%Inh (ERK2)	%Inh (ERK3)	%Inh (ERK4)	%Inh (ERK5)	%Inh (ERK8)	%Inh (ERN1)	%Inh (FAK)	%Inh (FER)	%Inh (FES)	%Inh (FGFR1)	%Inh (FGFR2)	%Inh (FGFR3)	%Inh (FGFR4)
Nc1nccc2scc(-c3ccc4c(c3)CCN4C(=O)Cc3ccccc3)c12 [GSK2576924]	4%	22%	88%	31%	0%	8%	0%	0%	0%	33%	10%	0%	15%	0%	16%	0%	0%	0%	27%	7%
O=C(Nc1n[nH]c2cc(-c3ccccc3F)ccc12)C1CC1 [SB-733371]	0%	5%	0%	0%	0%	18%	0%	0%	0%	0%	16%	43%	0%	0%	0%	1%	1%	0%	0%	0%
COc1cc(Nc2ccnc3ccc(C(F)(F)F)cc23)cc(OC)c1OC [GW577382]	14%	20%	49%	16%	30%	23%	0%	5%	0%	1%	0%	0%	0%	0%	21%	2%	16%	25%	3%	11%
Cl.c1ccc(Cn2cnc3cc(Nc4ncnc5ccccc45)ccc32)cc1 [GW272142]	12%	13%	80%	38%	0%	33%	0%	0%	19%	0%	1%	0%	1%	0%	21%	0%	0%	0%	14%	3%
COc1cc2nccc(Nc3ccc(OCc4ccc(NC(C)=O)cc4)cc3)c2cc1OC.Cl [GW440135]	32%	19%	19%	31%	40%	9%	0%	0%	5%	0%	0%	25%	0%	0%	4%	8%	4%	47%	26%	0%
Nc1ncnc2c1ncn2-c1cccc(F)c1 [SKF-97560]	0%	0%	25%	1%	20%	0%	9%	0%	13%	2%	3%	0%	27%	1%	14%	0%	0%	12%	1%	90.7%
O=C(Nc1ccc2c(c1)OCO2)NC1CCN(c2ccnc(NCc3ccc(F)cc3)n2)CC1 [GSK1379859]	15%	0%	4%	35%	0%	43%	0%	0%	9%	3%	0%	0%	0%	0%	8%	0%	4%	0%	0%	0%
CCC(=O)c1c(-c2ccccc2)c2cc(Cl)ccc2c(=O)n1Cc1ccc(C(=O)O)cc1	5%	0%	0%	16%	0%	0%	0%	5%	0%	0%	0%	0%	0%	0%	0%	5%	0%	0%	0%	0%
COc1ccc(-c2cc3c(C)nc(N)nc3n([C@H]3CC[C@H](O)CC3)c2=O)cn1	0%	0%	4%	0%	0%	0%	0%	0%	0%	5%	0%	0%	0%	0%	0%	0%	0%	0%	0%	0%
COc1cc(Nc2nccc(N3CCC(NC(=O)C(C)c4ccc(Cl)cc4)C3)n2)cc(OC)c1OC (stereo not drawn) [GSK1379757]	23%	11%	94.7%	61%	0%	26%	0%	0%	5%	12%	0%	0%	0%	0%	2%	18%	0%	45%	2%	0%
Cc1cc(Nc2nc(-c3cccc(C)n3)nc3ccccc23)ccn1 [GW872411]	0%	0%	0%	0%	0%	0%	0%	0%	0%	0%	3%	13%	0%	0%	0%	0%	12%	0%	0%	0%
CCC(=O)c1c(-c2ccccc2)c2cc(Cl)ccc2c(=O)n1Cc1cc(S(C)(=O)=O)n(CC(F)F)n1	1%	0%	0%	0%	0%	0%	7%	11%	0%	0%	0%	6%	0%	0%	0%	0%	0%	4%	0%	0%
COc1cc(OC)cc(-c2cc3cnc(N)nc3nc2NC(=O)NC(C)(C)C)c1	0%	0%	24%	4%	0%	4%	0%	0%	0%	4%	2%	29%	0%	0%	0%	0%	97.8%	96.7%	96.3%	54%
COc1cc(Nc2nccc(N3CCC(NC(=O)C4COc5ccccc5O4)C3)n2)cc(OC)c1OC (stereo not drawn) [GSK1379761]	0%	7%	93.9%	50%	37%	30%	0%	0%	5%	15%	0%	0%	2%	0%	17%	0%	3%	30%	9%	0%
Nc1ncnc2c1ncn2-c1cccc2ccccc12 [SKF-97184]	0%	0%	0%	10%	26%	41%	0%	0%	0%	0%	0%	9%	0%	0%	0%	0%	12%	0%	0%	0%
COc1ccc(-c2cc3c(C)nc(N)nc3n([C@H]3CC[C@H](OCCO)CC3)c2=O)cn1	16%	5%	4%	13%	0%	0%	0%	14%	0%	16%	12%	0%	0%	0%	13%	1%	7%	0%	0%	0%
CCc1ccc(-c2ccc3c(c2)-c2nn(C)cc2S(=O)(=O)N3C)cc1	0%	0%	12%	2%	24%	0%	3%	0%	0%	0%	5%	36%	0%	5%	6%	0%	16%	0%	0%	0%
Cc1cccc(-c2nc(Nc3ccc4c(cnn4C)c3)c3ccccc3n2)n1 [GW876731]	0%	0%	13%	0%	0%	8%	0%	0%	0%	0%	1%	0%	29%	11%	9%	4%	0%	21%	4%	0%
Cc1nnc(-c2ccc(C)c(-c3ccc(C(=O)O)cc3)c2)o1 [GW608005]	6%	5%	0%	36%	0%	76%	0%	0%	0%	0%	0%	20%	5%	0%	0%	0%	5%	0%	0%	0%
COc1cccc(-n2cnc3c(N)ncnc32)c1 [SKF-97416]	0%	0%	28%	31%	46%	1%	0%	0%	5%	0%	0%	8%	43%	4%	0%	4%	7%	0%	0%	0%
Cc1nnc(-c2ccc3ncn(-c4ccc(S(C)=O)cc4)c3c2)o1 (stereo not drawn)	35%	6%	3%	29%	0%	11%	0%	26%	0%	15%	3%	6%	18%	1%	5%	20%	1%	14%	9%	12%
